Records with an inconclusive call do not appear. Activity calls are given as the source filed them. Unless noted, calls come from the whole dose curve.
Tests used:
[1] = molecular target: KiSS-1 receptor (Homo sapiens) (UniProt Q969F8); assay: Human kisspeptin (KISS1R) small molecule agonists, calcium flux assay in KISS1R-HEK293 cells (AID 1920064; active = well fitted activation curve with a large enough effect in the repeat runs)
Procedure, shortened: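 Measures KISS1R agonism through calcium-sensitive dye fluorescence in stably transfected HEK293 cells, read for 3 min after pin-tool compound delivery; 15-point titrations in triplicate.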

[2] = p53 small molecule agonists, cell-based qHTS assay with rat liver microsomes (AID 1963578)
Procedure, shortened: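 With rat liver microsomes and NADPH present (0.5 mg/mL final each), p53RE-bla cells are treated with compound for 16 h at 37 C. LiveBLAzer detection mixture is then applied for 2 h at room temperature in the dark.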

[3] = p53 small molecule agonists, cell-based qHTS assay with human liver microsomes: qHTS cell viability counter screen (AID 1963579); note: nearly all actives have a fitted effect of over 45% in size
Procedure, shortened: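 In this multiplexed counter screen, the reporter plates were subsequently treated with CellTiter-Glo so that cell viability, reflected by luminescence, could be recorded for p53RE-bla cells dosed 16 h with compounds under microsomal activation (HLM and NADPH).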

[4] = p53 small molecule agonists, cell-based qHTS assay with rat liver microsomes: qHTS cell viability counter screen (AID 1963580); note: nearly all actives have a fitted effect of over 45% in size
Procedure, shortened: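 In HCT-116 cells carrying a p53 response element-bla reporter, compounds were metabolically activated in situ by rat liver microsomes with NADPH over 16 h. Cell ATP content then served as the cytotoxicity measure.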

[5] = p53 small molecule agonists, cell-based qHTS assay: qHTS cell viability counter screen (AID 1963581); note: nearly all actives have a fitted effect of over 45% in size
Procedure, shortened: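 In the same plates used for the p53 bla reporter, HCT-116 cells given compounds for 16 h at 37 C received CellTiter-Glo; luminescence was recorded 30 min later at room temperature.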

[6] = p53 small molecule agonists, cell-based qHTS assay (AID 1963582; active = well fitted activation curve with a large enough effect in the signal ratio in the repeat runs, not every such curve was filed as active; the % refers to the signal ratio)
Procedure, shortened: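 Compounds are pin-transferred in DMSO onto p53RE-bla cells and incubated 16 h at 37 C. The B/G FRET beta-lactamase substrate is then applied for 2 h at RT and fluorescence recorded.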

[7] = molecular target: 5-hydroxytryptamine receptor 2A (Homo sapiens) (UniProt P28223); assay: 5-hydroxytryptamine receptor 2A (HTR2A) small molecule antagonists, cell-based qHTS assay (AID 1963586); note: nearly all actives have a fitted effect of over 45% in size
Sequence of 5-hydroxytryptamine receptor 2A (Homo sapiens) (P28223 whole entry, looked up): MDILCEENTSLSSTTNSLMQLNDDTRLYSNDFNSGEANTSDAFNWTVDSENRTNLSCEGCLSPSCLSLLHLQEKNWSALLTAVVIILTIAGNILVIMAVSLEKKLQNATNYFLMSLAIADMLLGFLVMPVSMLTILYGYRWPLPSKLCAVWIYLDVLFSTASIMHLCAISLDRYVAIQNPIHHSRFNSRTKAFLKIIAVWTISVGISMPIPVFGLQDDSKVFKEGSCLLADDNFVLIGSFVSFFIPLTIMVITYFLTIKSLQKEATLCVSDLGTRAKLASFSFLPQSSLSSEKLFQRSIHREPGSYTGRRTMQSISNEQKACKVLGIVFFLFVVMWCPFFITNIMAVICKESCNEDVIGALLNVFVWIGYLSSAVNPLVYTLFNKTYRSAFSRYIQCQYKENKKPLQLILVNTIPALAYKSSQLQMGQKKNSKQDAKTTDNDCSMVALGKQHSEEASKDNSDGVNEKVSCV
Procedure, shortened: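 Antagonist-mode intracellular calcium assay: DOI (4 nM) added after 5 min compound pre-incubation at room temperature to dye-loaded HTR2A-CHO cells. Fluorescence followed for 3 min, sampled every second.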

[8] = molecular target: 5-hydroxytryptamine receptor 2A (Homo sapiens) (UniProt P28223); assay: 5-hydroxytryptamine receptor 2A (HTR2A) small molecule agonists, cell-based qHTS assay (AID 1963587); note: nearly all actives have a fitted effect of over 30% in size
Procedure, shortened: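 HTR2A-CHO cells, plated 18 h at 37 C/5% CO2, dye-loaded 1 h at 37 C; compounds in DMSO added by pin tool (agonist mode). Intracellular calcium flux read as kinetic fluorescence on FDSS over 2 min at 1 s intervals.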

[9] = molecular target: Muscarinic acetylcholine receptor M1 (Homo sapiens) (UniProt P11229); assay: Cholinergic receptor muscarinic 1 (CHRM1) small molecule antagonists, cell-based qHTS assay (AID 1963588); note: nearly all actives have a fitted effect of over 40% in size
Sequence of Muscarinic acetylcholine receptor M1 (Homo sapiens) (P11229 whole entry, looked up): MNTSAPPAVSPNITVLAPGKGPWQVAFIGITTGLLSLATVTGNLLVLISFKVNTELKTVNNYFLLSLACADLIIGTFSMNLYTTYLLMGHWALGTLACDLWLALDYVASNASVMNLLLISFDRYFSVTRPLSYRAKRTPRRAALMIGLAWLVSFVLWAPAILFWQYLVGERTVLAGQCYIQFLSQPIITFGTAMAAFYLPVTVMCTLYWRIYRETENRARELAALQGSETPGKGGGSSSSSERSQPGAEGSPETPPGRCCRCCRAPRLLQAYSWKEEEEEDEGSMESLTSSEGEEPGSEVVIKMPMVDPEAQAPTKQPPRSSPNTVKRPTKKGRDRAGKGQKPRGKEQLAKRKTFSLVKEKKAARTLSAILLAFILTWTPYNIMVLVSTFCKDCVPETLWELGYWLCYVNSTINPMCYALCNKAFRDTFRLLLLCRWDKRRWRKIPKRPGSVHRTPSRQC
Procedure, shortened: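 CHRM1-CHO calcium-flux assay, antagonist mode. Cells were seeded 18 h, dye-loaded 1 h at 37 C and given compound for 5 min at RT, then acetylcholine was added at 50nM. FDSS fluorescence was read 3 min; 15 concentrations, three runs.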

[10] = molecular target: Muscarinic acetylcholine receptor M1 (Homo sapiens) (UniProt P11229); assay: Cholinergic receptor muscarinic 1 (CHRM1) small molecule agonists, cell-based qHTS assay (AID 1963589); note: nearly all actives have a fitted effect of over 35% in size
Procedure, shortened: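 Each compound was tested at 15 concentrations across three independent runs on dye-loaded CHO cells stably expressing human CHRM1, reading intracellular calcium fluorescence kinetically at 1 sec intervals.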

[11] = cAMP Responsive Elements (CRE) small molecule agonists, cell-based qHTS assay (AID 1963590)
Procedure, shortened: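 Cell line: CRE-bla HEK 293T; medium DMEM/10% dialyzed FBS/0.1 mM NEAA/1 mM pyruvate/25 mM HEPES; 3 h compound exposure; beta-lactamase FRET readout after 2 h substrate loading at RT.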

[12] = molecular target: Beta-2 adrenergic receptor (Homo sapiens) (UniProt P07550); assay: Adrenergic beta2 receptor (ADRB2) small molecule antagonists, cell-based qHTS assay (AID 1963592); note: series mostly up to about 92 µM; nearly all actives have a fitted effect of over 50% in size
Sequence of Beta-2 adrenergic receptor (Homo sapiens) (P07550 whole entry, looked up): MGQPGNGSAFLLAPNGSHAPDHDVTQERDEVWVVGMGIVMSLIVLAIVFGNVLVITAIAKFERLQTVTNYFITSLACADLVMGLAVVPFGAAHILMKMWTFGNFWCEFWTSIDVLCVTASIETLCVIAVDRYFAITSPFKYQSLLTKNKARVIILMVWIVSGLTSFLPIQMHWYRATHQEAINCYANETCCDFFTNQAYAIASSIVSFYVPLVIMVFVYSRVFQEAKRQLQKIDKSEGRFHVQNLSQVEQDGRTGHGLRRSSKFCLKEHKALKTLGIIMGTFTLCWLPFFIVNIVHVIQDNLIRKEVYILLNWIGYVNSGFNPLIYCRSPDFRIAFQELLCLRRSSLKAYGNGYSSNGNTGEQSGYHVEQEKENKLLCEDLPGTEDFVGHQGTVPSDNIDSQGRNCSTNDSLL
Procedure, shortened: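 Cells (CHO, stable ADRB2 overexpression) incubated 18-20hr at 37C; compounds added from DMSO; agonist mix (1nM isoproterenol, 100uM IBMX, 25uM Ro-20-1724) added; 0.5hr RT; d2-cAMP and anti-cAMP-cryptate added; 1hr RT; 665/615 nm read.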

[13] = molecular target: D(2) dopamine receptor (Homo sapiens) (UniProt P14416); assay: Dopamine D2 receptor (DRD2) small molecule agonists, cell-based qHTS assay (AID 1963594); note: nearly all actives have a fitted effect of over 35% in size
Sequence of D(2) dopamine receptor (Homo sapiens) (P14416 whole entry, looked up): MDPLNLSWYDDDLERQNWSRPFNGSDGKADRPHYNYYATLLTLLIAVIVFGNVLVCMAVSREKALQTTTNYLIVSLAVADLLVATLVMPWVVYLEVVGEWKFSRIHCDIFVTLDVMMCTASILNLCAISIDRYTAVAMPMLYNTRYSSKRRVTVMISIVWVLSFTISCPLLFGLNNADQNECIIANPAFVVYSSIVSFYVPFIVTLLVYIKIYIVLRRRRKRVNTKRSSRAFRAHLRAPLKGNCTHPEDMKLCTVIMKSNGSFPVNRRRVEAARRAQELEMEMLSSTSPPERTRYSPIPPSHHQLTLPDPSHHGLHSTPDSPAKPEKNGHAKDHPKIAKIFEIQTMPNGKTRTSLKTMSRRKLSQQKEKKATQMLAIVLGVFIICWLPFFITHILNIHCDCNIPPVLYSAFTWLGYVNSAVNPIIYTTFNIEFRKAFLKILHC
Procedure, shortened: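 HEK293 cells stably expressing DRD2 were cultured 24 h at 37 C, then given Ro20-1724 (0.1 mM final) and compounds for 10 min at room temperature. NKH477 (200nM) was then added for 30 min. cAMP was read by HTRF.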

[14] = molecular target: D(2) dopamine receptor (Homo sapiens) (UniProt P14416); assay: Dopamine D2 receptor (DRD2) small molecule antagonists, cell-based qHTS assay (AID 1963595; active = well fitted inhibition curve with a large enough effect in the signal ratio in the repeat runs, with a control signal flat; the % refers to the signal ratio)
Procedure, shortened: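 Human DRD2 antagonist qHTS measuring cAMP by HTRF. The cells are exposed to compound for 10 min, then to NKH477 (200 nM) and quinpirole (12 nM) for 30 min at RT, with Ro20-1724 (0.1 mM) present throughout.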

[15] = Nuclear factor erythroid 2-related factor 2/antioxidant responsive element (Nrf2/ARE) small molecule agonists: luciferase reporter gene qHTS assay in human keratinocytes (AID 1919969); note: nearly all actives have a fitted effect of over 35% in size
[16] = G protein-coupled receptor (GPCR) small molecule agonists, calcium flux assay: HEK293 wild type cell line counter screen (AID 1920065)
Procedure, shortened: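 Readout: fluorescence at 480 nm excitation/540 nm emission, sampled at 1 s intervals for 3 min. Cells had been cultured 18 h, then dye-loaded 1 h at 37 C before compound or ATP addition.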

[17] = p53 small molecule agonists, cell-based qHTS assay with human liver microsomes (AID 1963577);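 note: p53 response element beta-lactamase reporter cells with liver microsomes plus NADPH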
Procedure, shortened: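 16 h, 37 C exposure of p53RE-bla cells to compounds with human liver microsomes and NADPH (0.5 mg/mL final each); detection via LiveBLAzer mixture, 2 h dark at room temperature.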

[18] = cAMP Responsive Elements (CRE) small molecule antagonists, cell-based qHTS assay (AID 1963591; active = well fitted inhibition curve with a large enough effect in the signal ratio in the repeat runs, not every such curve was filed as active; the % refers to the signal ratio)
Procedure, shortened: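 Inhibition of NKH477-driven (0.25 uM final) CRE-beta-lactamase signal in HEK293T cells, 3 h compound exposure at 37 °C, detected by FRET substrate fluorescence.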

[19] = molecular target: Gonadotropin-releasing hormone receptor (Homo sapiens) (UniProt P30968); assay: Human gonadotropin-releasing hormone receptor (GnRHR) small molecule agonists, calcium flux assay in GnRHR-HEK293 cells (AID 1920063); note: nearly all actives have a fitted effect of over 35% in size
Sequence of Gonadotropin-releasing hormone receptor (Homo sapiens) (P30968 whole entry, looked up): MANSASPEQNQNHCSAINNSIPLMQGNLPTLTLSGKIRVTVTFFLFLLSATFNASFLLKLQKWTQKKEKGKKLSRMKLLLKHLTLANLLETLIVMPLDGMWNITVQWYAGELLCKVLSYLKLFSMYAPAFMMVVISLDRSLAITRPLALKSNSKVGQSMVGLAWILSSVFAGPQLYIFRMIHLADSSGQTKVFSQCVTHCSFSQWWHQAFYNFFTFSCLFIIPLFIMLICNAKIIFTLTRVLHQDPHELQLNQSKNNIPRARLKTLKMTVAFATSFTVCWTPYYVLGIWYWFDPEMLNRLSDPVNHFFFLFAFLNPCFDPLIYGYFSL
Procedure, shortened: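 Fluorescence kinetics (480 nm excitation, 540 nm emission; 3 min, 1 s steps) report calcium mobilisation in human GnRHR-HEK293 cells in agonist mode. Dye incubation: 1 h, 37 C.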

Measured: Potency

Sequence of KiSS-1 receptor (Homo sapiens) (Q969F8 whole entry, looked up): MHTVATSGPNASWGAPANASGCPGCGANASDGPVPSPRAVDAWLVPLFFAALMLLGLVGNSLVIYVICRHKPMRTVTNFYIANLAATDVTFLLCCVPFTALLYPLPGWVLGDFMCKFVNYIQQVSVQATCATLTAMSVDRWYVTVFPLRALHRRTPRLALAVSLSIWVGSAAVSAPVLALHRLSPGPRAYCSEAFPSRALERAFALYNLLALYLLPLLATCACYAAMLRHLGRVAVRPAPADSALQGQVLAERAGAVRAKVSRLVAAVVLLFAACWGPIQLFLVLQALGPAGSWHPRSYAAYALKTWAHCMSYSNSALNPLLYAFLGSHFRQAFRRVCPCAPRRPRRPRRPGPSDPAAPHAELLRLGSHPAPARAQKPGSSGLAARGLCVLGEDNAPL

CC(=O)CC(=O)Nc1ccc(C)cc1C
not listed: [15] | [16] | [17] | [18] | [19]
inactive: all other assays above

CC(=O)Oc1cc(C(C)C)c(OCCN(C)C)cc1C
not listed: [3] | [5] | [6] | [19]
inactive: all other assays above

c1ccc(CNCCNCc2ccccc2)cc1
not listed: [2] | [3] | [4] | [6] | [15] | [18]
inactive: all other assays above
